Structures are written as SMILES. A number with no mark means an inactive call. Results filed as inconclusive are left out. The source made the active and inactive calls. Unless noted, calls come from the whole dose curve; as a rule, active = well fitted curve in the direction sought with a large enough effect in the repeat runs; inconclusive = weak or mixed curves; inactive = no such curve, though single readings can be large; an effect the other way counts as inactive or inconclusive.

The nature of test [1]: qHTS assay to identify small molecule antagonists of the estrogen related receptor (ERR) signaling pathway from Tox21 library - cell viability counter screen (AID 1224834). Note: nearly all actives have a fitted effect of over 30% in size. Note: potency is the fitted concentration of half-maximal effect. In outline:
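ERR reporter cells were plated 6 h before compound addition, then exposed to test compounds in DMSO for 17.5 h at 37 C. Viability was read as CellTiter-Fluor fluorescence after a 30-minute incubation at 37 C.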

The target in test [2] is Luciferin 4-monooxygenase (Photinus pyralis) (UniProt P08659). In words: qHTS assay to identify small molecule inhibitors of firefly luciferase (AID 1224835). Note: series mostly up to about 120 µM; nearly all actives have a fitted effect of over 25% in size. In outline:
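Biochemical qHTS: compounds run as interplate titrations against purified firefly enzyme, with D-luciferin and ATP each at its KM concentration. Light output recorded by CCD imaging.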

Test [3] can be described thus: qHTS assay to identify small molecule agonists of the constitutive androstane receptor (CAR) signaling pathway - cell viability counter screen (AID 1224836). Note: series mostly up to about 92 µM; nearly all actives have a fitted effect of over 45% in size. In outline:
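Cells were seeded and incubated 4 hrs. Compounds were added across 15 concentrations together with PK11195 at 0.75 uM final. Plates were incubated 23 hrs at 37 C. CellTiter-Fluor was added and fluorescence measured.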
For orientation: qHTS replaces the single test concentration by a dilution series.

Test [4] in a line: qHTS assay to identify small molecule antagonists of the estrogen related receptor signaling pathway with the pleiotropic PPARgamma coactivator (PGC) from Tox21 10K library - cell viability counter screen (AID 1224840; active = well fitted cell-killing curve with a large enough effect in the repeat runs, not every such curve was filed as active; note: nearly all actives have a fitted effect of over 40% in size). In outline:
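PGC/ERR cells were seeded at 2,000 cells/well and left 6 hours at 37 C/5% CO2 before pin-tool addition of compounds in DMSO. After 17.5 hours at 37 C, CellTiter-Fluor was added and fluorescence read 30 minutes later.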

Test [5] in a line: qHTS assay to identify small molecule agonists of the hypoxia (HIF-1) signaling pathway - cell viability counter screen (AID 1224844; calls by dose curve; note: nearly all actives have a fitted effect of over 50% in size). The method in brief:
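HRE-bla ME-180 cells in medium with 0.5% dialyzed FBS were preincubated 5 hrs at 37C, exposed to compounds for 17 hrs, then viability was read as CellTiter-Glo luminescence after 30 min at room temperature, in the reporter wells.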

The nature of test [6]: qHTS assay to identify small molecule agonists of H2AX (AID 1224845; active = well fitted activation curve with a large enough effect in the signal ratio in the repeat runs, not every such curve was filed as active; the % refers to the signal ratio). In outline:
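Wild-type CHO-K1 cells, plated overnight, exposed 3hr at 37C to 15 concentrations (0.76% DMSO final). Lysed, then HTRF anti-pH2AX (S139) cryptate and anti-H2AX-d2 antibodies, 24 hr room temperature; 665/620 nm emission read.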

A short description of test [7]: qHTS assay to identify small molecule agonists of the hypoxia (HIF-1) signaling pathway (AID 1224846; active = well fitted activation curve with a large enough effect in the signal ratio in the repeat runs, not every such curve was filed as active; the % refers to the signal ratio). In outline: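 HRE-bla ME-180 cells (beta-lactamase reporter under hypoxia response element) were plated at 2,000 cells/well in medium with 0.5% dialyzed FBS, rested 5 hrs, then given compounds in DMSO for 17 hrs at 37C, 5% CO2. Reporter induction was read with CCF4-AM FRET substrate.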

A short description of test [8]: qHTS assay to identify small molecule agonists of H2AX - cell viability counter screen (AID 1224847; calls by dose curve; note: top concentration of the series differs between compounds; nearly all actives have a fitted effect of over 30% in size). In outline:
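Cytotoxicity counter screen in wild-type CHO-K1 cells: a 3 hr compound treatment at 37C across 15 concentrations, followed by CellTiter-Glo luminescence to gauge viable cells.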

Test [9] in a line: qHTS RealTime-Glo MT Cell Viability Assay in HepG2 cells - 24 hour (AID 1224867). Note: nearly all actives have a fitted effect of over 50% in size. The method in brief:
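Viability was tracked continuously by NanoLuc luminescence from prosubstrate reduced by living HepG2 cells, at successive time points over 40 h of compound exposure. Cells with reagent were preincubated 5 h at 37 °C before compound addition.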

A short description of test [10]: qHTS RealTime-Glo MT Cell Viability Assay in HEK293 cells - 32 hour (AID 1224868). Note: top concentration of the series differs between compounds; nearly all actives have a fitted effect of over 50% in size. The method in brief:
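Viability tracked continuously by luminescence as live cells reduce a prosubstrate for NanoLuc; HEK293 cells preincubated 5 h, compound-treated at 37 C, and read at 0, 8, 16, 24, 32 and 40 h.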

Test [11] is described as follows: A CellTox Green Cytotoxicity Assay to monitor cytotoxicity in HEK293 cells - 0 hour (AID 1224869). Note: nearly all actives have a fitted effect of over 50% in size. In outline:
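HEK293 cells premixed with CellTox Green dye were seeded at 600 cells/well and left 5 h at 37 C/5% CO2 before pin transfer of 23 nL compound in DMSO. Fluorescence from dye bound to dead-cell DNA was read during 40 h treatment.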

A short description of test [12]: qHTS RealTime-Glo MT Cell Viability Assay in HepG2 cells - 40 hour (AID 1224870). Note: nearly all actives have a fitted effect of over 50% in size. The method in brief:
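HepG2 cells (600/well) mixed with RealTime-Glo MT reagent, settled 5 h at 37 C/5% CO2 before compound addition. Nonlytic NanoLuc luminescence from viable-cell prosubstrate reduction read repeatedly during 40 h treatment at 37 C.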

In test [13] the target is Nuclear receptor subfamily 1 group I member 3 (Homo sapiens) (UniProt Q14994). In words: qHTS assay to identify small molecule antagonists of the constitutive androstane receptor (CAR) signaling pathway (AID 1224838). Note: nearly all actives have a fitted effect of over 40% in size. The method in brief:
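HepG2 cells stably co-transfected with hCAR and a CYP2B6-2.2kb luciferase reporter were seeded 4 h before compound addition at 15 concentrations. Cells were stimulated with 50 nM CITCO (final) for 24 h at 37 C; luciferase luminescence was then read.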

For test [14] the target is unchanged. The experiment in a line: qHTS assay to identify small molecule agonists of the constitutive androstane receptor (CAR) signaling pathway (AID 1224839).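 For activation: HepG2 cells stably carrying human CAR and a CYP2B6 luciferase reporter; series mostly up to about 92 µM.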 Note: nearly all actives have a fitted effect of over 15% in size. Note: potency is the fitted concentration of half-maximal effect. The method in brief:
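Cells were plated and incubated 4 hrs, then dosed with compounds at 15 concentrations. PK11195 was added to 0.75 uM final. After 24 hrs at 37 C, luciferase luminescence was measured.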

Test [15] concerns the target Thyrotropin receptor (Homo sapiens) (UniProt P16473). The experiment in a line: qHTS assay to identify small molecule agonists of the thyroid stimulating hormone receptor (TSHR) signaling pathway (AID 1224843; calls by dose curve; note: nearly all actives have a fitted effect of over 45% in size). In outline: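 Steps: seed 800 TSHR-HEK293 cells per well; add test compound and hold 30 min at ambient temperature; dispense cAMP-d2 then anti-cAMP cryptate; incubate 1 h at ambient; measure fluorescence intensity.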

The nature of test [16]: qHTS assay to identify small molecule antagonists of the constitutive androstane receptor (CAR) signaling pathway - cell viability counter screen (AID 1224837). Note: series mostly up to about 92 µM; nearly all actives have a fitted effect of over 45% in size. The method in brief:
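HepG2 cells stably expressing hCAR and a CYP2B6-2.2kb reporter were plated and pre-incubated 4 hr at 37 C/5% CO2, then given compounds at 15 concentrations plus 50 nM CITCO (final). After 23 hr, viability was read by CellTiter-Fluor fluorescence.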

A short description of test [17]: qHTS assay to identify small molecule antagonists of the estrogen related receptor signaling pathway with the pleiotropic PPARgamma coactivator (PGC) from Tox21 10K library (AID 1224841; call rule not given here). The method in brief: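 PGC/ERR reporter cells were seeded at 2,000 cells/well and held 6 hours at 37 C/5% CO2 before pin-tool addition of compounds in DMSO. After 18 hours at 37 C, One-Glo was added and luminescence read after 30 minutes at room temperature.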

A short description of test [18]: qHTS assay to identify small molecule agonists of the estrogen related receptor signaling pathway with the pleiotropic PPARgamma coactivator (PGC) from Tox21 10K library (AID 1224842). Note: nearly all actives have a fitted effect of over 15% in size. The method in brief:
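PGC/ERR reporter cell line, 2,000 cells per well, incubated 6 h at 37 C before 23 nL compound in DMSO was added. After 18 h at 37 C, One-Glo luminescence read following 30 min at room temperature.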

The nature of test [19]: qHTS assay to identify small molecule antagonists of the estrogen related receptor (ERR) signaling pathway from Tox21 library (AID 1224848). Note: nearly all actives have a fitted effect of over 50% in size. In outline: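 Luminescent reporter read-out (ONE-Glo) from NTP's ERR cell line after 18 h treatment at 37 C with DMSO-dissolved Tox21 compounds; cells pre-plated 6 h beforehand at 2,000 per well.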
A short description of test [20]: qHTS assay to identify small molecule agonists of the estrogen related receptor (ERR) signaling pathway from Tox21 library (AID 1224849; calls by dose curve; note: nearly all actives have a fitted effect of over 15% in size). The method in brief:
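ERR reporter cell line (NTP) seeded, rested 6 h at 37 C/5% CO2, then pinned with Tox21 compounds in DMSO. After 18 h at 37 C, ONE-Glo luciferase luminescence was read following 30 min at room temperature.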
% is set by controls: 0 for no effect and ±100 for the full control effect.

Chain of Luciferin 4-monooxygenase (Photinus pyralis) (P08659 whole entry, looked up): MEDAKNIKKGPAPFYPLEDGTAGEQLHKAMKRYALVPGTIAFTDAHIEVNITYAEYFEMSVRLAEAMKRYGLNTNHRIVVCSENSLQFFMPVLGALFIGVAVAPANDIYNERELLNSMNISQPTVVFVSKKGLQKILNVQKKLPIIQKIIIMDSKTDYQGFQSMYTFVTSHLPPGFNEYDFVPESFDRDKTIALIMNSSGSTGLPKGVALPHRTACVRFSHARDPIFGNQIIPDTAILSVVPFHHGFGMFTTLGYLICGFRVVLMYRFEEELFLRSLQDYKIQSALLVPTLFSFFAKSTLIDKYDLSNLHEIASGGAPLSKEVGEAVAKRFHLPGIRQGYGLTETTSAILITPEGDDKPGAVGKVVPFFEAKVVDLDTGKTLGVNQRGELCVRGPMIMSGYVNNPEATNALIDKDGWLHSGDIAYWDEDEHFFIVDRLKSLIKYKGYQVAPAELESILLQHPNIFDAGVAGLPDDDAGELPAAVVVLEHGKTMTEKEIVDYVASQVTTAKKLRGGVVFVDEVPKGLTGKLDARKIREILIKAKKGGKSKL
Chain of Nuclear receptor subfamily 1 group I member 3 (Homo sapiens) (Q14994 whole entry, looked up): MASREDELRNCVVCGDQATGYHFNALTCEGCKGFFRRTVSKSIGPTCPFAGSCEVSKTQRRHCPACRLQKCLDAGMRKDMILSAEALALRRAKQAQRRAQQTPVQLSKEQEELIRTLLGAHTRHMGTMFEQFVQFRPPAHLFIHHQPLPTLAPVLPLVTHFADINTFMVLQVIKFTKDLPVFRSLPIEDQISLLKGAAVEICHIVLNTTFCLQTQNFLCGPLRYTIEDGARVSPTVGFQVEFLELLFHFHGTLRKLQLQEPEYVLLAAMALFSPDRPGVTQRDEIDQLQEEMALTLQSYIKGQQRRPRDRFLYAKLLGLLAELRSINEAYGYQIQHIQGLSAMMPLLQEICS
Chain of Thyrotropin receptor (Homo sapiens) (P16473 whole entry, looked up): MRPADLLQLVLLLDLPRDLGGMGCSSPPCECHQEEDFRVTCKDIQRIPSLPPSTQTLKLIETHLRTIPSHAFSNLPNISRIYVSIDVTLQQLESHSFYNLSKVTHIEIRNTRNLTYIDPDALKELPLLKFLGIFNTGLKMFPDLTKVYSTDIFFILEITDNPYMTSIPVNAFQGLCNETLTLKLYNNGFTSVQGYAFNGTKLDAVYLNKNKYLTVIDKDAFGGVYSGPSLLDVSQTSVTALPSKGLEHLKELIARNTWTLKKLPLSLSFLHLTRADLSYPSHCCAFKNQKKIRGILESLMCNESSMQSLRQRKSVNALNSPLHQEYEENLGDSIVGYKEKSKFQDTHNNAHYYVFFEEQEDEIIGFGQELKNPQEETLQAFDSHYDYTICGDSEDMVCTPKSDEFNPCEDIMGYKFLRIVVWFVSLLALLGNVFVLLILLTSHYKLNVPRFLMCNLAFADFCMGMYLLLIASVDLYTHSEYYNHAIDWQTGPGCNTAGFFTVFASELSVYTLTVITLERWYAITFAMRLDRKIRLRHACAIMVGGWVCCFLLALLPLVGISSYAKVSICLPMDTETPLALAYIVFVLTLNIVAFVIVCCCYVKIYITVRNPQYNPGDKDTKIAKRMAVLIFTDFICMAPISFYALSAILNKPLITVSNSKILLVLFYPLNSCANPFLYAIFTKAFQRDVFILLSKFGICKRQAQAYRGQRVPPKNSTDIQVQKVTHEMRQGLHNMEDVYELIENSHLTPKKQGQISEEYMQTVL

Take `Cc1ncc([C@@H](CCCCCCc2ccc3c(n2)NCCC3)CC(=O)O)cn1`: the Potency in [1] is 0.109 µM (active). In addition, the Potency entry in [2], in [5], in test [6], in [10] and in test [12] was “inactive” throughout. The outcome in [3], in test [4], in [7], in test [8], in [9] and in test [11] was inactive.

As to `CCCCCCCCCCOc1cc2c(=O)c(C(=O)OCC)c[nH]c2cc1OCC`, the viability change, negative = cytotoxic was 3.47% [at 8.39 µM] in [1], 4.44% [at 8.39 µM] in test [3] and 9.28% [at 8.39 µM] in test [4]. Besides, the activity change, negative = inhibition in [2] is -1.76% [at 10.5 µM]. Also, the activity, negative = inhibition in [13] is 5.74% [at 8.39 µM]. Further, the figures for the activation in test [14] and in test [7] were -0.235% [at 8.39 µM] and 0.236% [at 7.01 µM], respectively. Besides, the figures for the activity change, negative = cytotoxicity in test [5], in [8] and in test [9] were 1.84% [at 6.97 µM], 1.5% [at 14 µM] and 3.75% [at 6.97 µM], respectively. In test [6], the activation (H2AX phosphorylation) was 0.376% [at 14 µM]. The activity change, negative = cytotoxic in test [10] is 6.41% [at 6.97 µM]; in [12], 0.617% [at 6.97 µM]. Besides, in test [11], the cytotoxicity was -0.138% [at 6.97 µM].

On to `C[C@H]1[C@H](NC(=O)/C(=N/OC(C)(C)C(=O)O)c2csc(N)n2)C(=O)N1S(=O)(=O)O` (stereo in doubt), for which the Potency entry in test [1], in [13], in test [14], in test [15], in test [5] and in [6] was “inactive” in each case. Moreover, the Potency entry in test [10] and in [12] was “inactive” throughout. Further, the compound was called inactive in test [3], in [4], in test [8], in test [9] and in test [11].

Turning to `COC(=O)Nc1ccc(Cl)c(Cl)c1`, the Potency result in [1], in test [13], in test [6] and in test [12] was “inactive” throughout. Further, the compound was called inactive in [3], in test [16], in [4], in test [7], in [8] and in test [9]. In [11], the result was inactive. The Potency in [14] was 60.8 µM (active).

Consider `CCCCCCCCCCCCCCC(=O)O`, for which the Potency entry in test [1], in test [13], in test [14], in test [15], in test [5] and in test [6] was “inactive” in each case. The Potency entry in test [10] and in test [12] was “inactive” in each case. Besides, the call in test [3], in test [4], in [7], in test [8], in [9] and in test [11] was inactive.

For `C=C(C)C(=O)OCC(O)CO` (stereo not drawn), the Potency result in test [2], in test [13], in [14], in test [17], in test [18] and in test [6] was “inactive” throughout. The Potency result in test [19], in [10] and in test [12] was “inactive” throughout. The compound was called inactive in test [3], in test [16], in test [4], in test [7], in test [8] and in test [20]. For the same compound, the call in test [9] and in test [11] was inactive.

For `O=C1NC(=O)C2CC=CCC12` (stereo not drawn), the Potency entry in [1], in test [13], in test [14], in test [6], in test [19] and in test [10] was “inactive” each time. Further, the Potency entry in test [12] was “inactive”. Besides, the compound was classed as inactive in test [3], in [16], in test [4], in test [7], in test [8] and in test [20]. In addition, the result in test [9] and in [11] was inactive.

In the case of `CC1=NN(c2cc(S(=O)(=O)O)ccc2Cl)C(=O)C1N=Nc1ccccc1` (stereo not drawn), the Potency in [1] is 48.6 µM (active). For the same compound, the Potency entry in [13], in test [14], in [15], in [5], in [10] and in test [12] was “inactive” each time. Besides, the outcome in test [7], in test [8], in test [9] and in test [11] was inactive.

These data come from PubChem BioAssay (Tox21).
